# Measurements as given in the supplement of paper PMC4022240.
# ± gives the standard deviation.
# T1: HaloTag-ATRX ADD domain (163-292)
# T1 chain: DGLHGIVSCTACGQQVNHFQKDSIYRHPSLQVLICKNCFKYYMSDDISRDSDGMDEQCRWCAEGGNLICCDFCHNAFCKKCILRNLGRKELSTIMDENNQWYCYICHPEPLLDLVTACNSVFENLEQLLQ
# Assays:
# Assay in all cases: peptide microarray binding signal (635 nm), min-max normalized on array (fraction of array maximum); higher = stronger binding
# [1] = biological target: T1, HaloTag-ATRX ADD domain (163-292)
# Outline: (§1)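 Binding signal is the mean intensity of triplicate spots, min-max scaled within each library. Histone 13-mer peptide–cellulose conjugates were spotted in triplicate on nitrocellulose with a Cy3 tracer and blocked overnight at 4°C. Probing lasted 1 h at 4°C, either with biotin-labelled HaloTag reader fusions (10 nM to 1 μM) and streptavidin-Alexa Fluor 647 or with rabbit histone antibodies (1:10,000 to 1:2,000) and anti-rabbit Alexa 647. An Axon GenePix 4000B read signal at 635 nm and misprints at 532 nm.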
# [2] = biological target: HaloTag-ING2 PHD (mouse Ing2 200-280)
# Outline: as §1
# [3] = biological target: anti-H3K4me3 antibody ab8580
# Outline: as §1
# [4] = biological target: anti-H3K9me3 antibody ab8898
# Outline: as §1
# [5] = peptide region: Unmod H4 variant, binder concentration: 50 nM
# [6] = peptide region: Unmod H4 variant, binder concentration: 500 nM
# [7] = peptide region: Unmod H4 variant, binder concentration: 10 nM
# [8] = peptide region: Unmod H4 variant, binder concentration: 100 nM
# [9] = peptide region: Unmod H4 variant, binder concentration: 1:2,000 dilution
# [10] = peptide region: Unmod H4 variant, binder concentration: 1:10,000 dilution
# [11] = peptide region: Unmod H3 variant, binder concentration: 50 nM
# [12] = peptide region: Unmod H3 variant, binder concentration: 500 nM
# [13] = peptide region: Unmod H3 variant, binder concentration: 10 nM
# [14] = peptide region: Unmod H3 variant, binder concentration: 100 nM
# [15] = peptide region: Unmod H3 variant, binder concentration: 1:2,000 dilution
# [16] = peptide region: Unmod H3 variant, binder concentration: 1:10,000 dilution
Binder,"peptide microarray binding signal [1, 5]","peptide microarray binding signal [1, 6]","peptide microarray binding signal [2, 7]","peptide microarray binding signal [2, 8]","peptide microarray binding signal [3, 9]","peptide microarray binding signal [3, 10]","peptide microarray binding signal [4, 9]","peptide microarray binding signal [4, 10]","peptide microarray binding signal [1, 11]","peptide microarray binding signal [1, 12]","peptide microarray binding signal [2, 13]","peptide microarray binding signal [2, 14]","peptide microarray binding signal [3, 15]","peptide microarray binding signal [3, 16]","peptide microarray binding signal [4, 15]","peptide microarray binding signal [4, 16]"
ISGLIYEETRGVL [Unmod H4 variant I S G L I Y E E T R G V L],0.00266 ± 3.1e-05,0.00776 ± 0.0036,0.00233 ± 7.4e-05,0.00319 ± 0.00013,0.00109 ± 5.1e-05,0.00114 ± 1.2e-05,0.0004228 ± 4.1e-06,0.000807 ± 1.5e-05,–,–,–,–,–,–,–,–
AIHAKRVTIMPKD [Unmod H3 variant A I H A K R V T I M P K D],–,–,–,–,–,–,–,–,0.00414 ± 0.00014,0.0132 ± 0.00021,0.00507 ± 0.00019,0.0196 ± 0.0021,0.000849 ± 2.3e-05,0.00211,0.000513 ± 1.3e-05,0.000692 ± 7.3e-06
GKGGAKRHRKVLR [Unmod H4 variant G K G G A K R H R K V L R],0.00508 ± 0.0001,0.0113 ± 0.00031,0.00292 ± 0.00011,0.00836 ± 0.00085,0.000472 ± 9.3e-06,0.000856 ± 1.8e-05,0.000302 ± 3.1e-06,0.00075 ± 7.9e-06,–,–,–,–,–,–,–,–
SGRGKGGKGLGKG [Unmod H4 variant S G R G K G G K G L G K G],0.00426 ± 0.00016,0.009 ± 0.00081,0.00412 ± 0.00013,0.0136 ± 0.0012,0.000831 ± 3.2e-05,0.00108 ± 1.9e-05,0.000438 ± 8.5e-06,0.000692 ± 7.3e-06,–,–,–,–,–,–,–,–
FLENVIRDAVTYT [Unmod H4 variant F L E N V I R D A V T Y T],0.0144 ± 0.0008,0.0404 ± 0.01,0.00901 ± 0.0012,0.0294 ± 0.011,0.00381 ± 0.00074,0.00519 ± 0.00068,0.00331 ± 0.00056,0.0034 ± 0.00025,–,–,–,–,–,–,–,–
IRDAVTYTEHAKR [Unmod H4 variant I R D A V T Y T E H A K R],0.0385 ± 0.0035,0.0711 ± 0.01,0.0251 ± 0.0019,0.0444 ± 0.0047,0.00429 ± 0.00052,0.00913 ± 0.0018,0.00497 ± 9e-05,0.00577 ± 8e-05,–,–,–,–,–,–,–,–
TYTEHAKRKTVTA [Unmod H4 variant T Y T E H A K R K T V T A],0.0167 ± 0.0088,0.0332 ± 0.0014,0.00901 ± 0.00035,0.0293 ± 0.0034,0.00155 ± 0.00011,0.0024 ± 0.00014,0.00104 ± 3.8e-05,0.00202 ± 8.6e-05,–,–,–,–,–,–,–,–
RVTIMPKDIQLAR [Unmod H3 variant R V T I M P K D I Q L A R],–,–,–,–,–,–,–,–,0.00552 ± 9e-05,0.0187 ± 0.001,0.0177 ± 0.00085,0.0422 ± 0.0028,0.00585 ± 0.00079,0.00782 ± 0.00068,0.00403 ± 0.00079,0.00375 ± 0.00014
KRHRKVLRDNIQG [Unmod H4 variant K R H R K V L R D N I Q G],0.00636 ± 0.00015,0.0147 ± 0.00085,0.00549 ± 9.7e-05,0.0208 ± 0.0048,0.000774 ± 7e-06,0.00114 ± 1.2e-05,0.000604 ± 4.7e-05,0.00104 ± 2.8e-05,–,–,–,–,–,–,–,–
VLRDNIQGITKPA [Unmod H4 variant V L R D N I Q G I T K P A],0.0154 ± 0.00068,0.0293 ± 0.0022,0.0201 ± 0.00092,0.0672 ± 0.0023,0.0064 ± 0.00045,0.0089 ± 0.0011,0.00264 ± 0.00015,0.00323 ± 9.4e-05,–,–,–,–,–,–,–,–
AKRKTVTAMDVVY [Unmod H4 variant A K R K T V T A M D V V Y],0.00693 ± 0.00037,0.0206 ± 0.0015,0.00609 ± 0.00018,0.0129 ± 0.0003,0.00104 ± 3.5e-05,0.001484 ± 1.4e-05,0.000604 ± 2e-05,0.00104 ± 1.1e-05,–,–,–,–,–,–,–,–
GVLKVFLENVIRD [Unmod H4 variant G V L K V F L E N V I R D],0.00223 ± 6.3e-05,0.00281 ± 0.00014,0.00388 ± 0.00015,0.00269 ± 6.7e-05,0.00174 ± 0.00026,0.00097 ± 2e-05,0.00125 ± 0.00016,0.00098,–,–,–,–,–,–,–,–
YEETRGVLKVFLE [Unmod H4 variant Y E E T R G V L K V F L E],0.00188 ± 2.3e-05,0.00157,0.00197 ± 3e-05,0.001913 ± 1.9e-05,0.00123 ± 0.00021,0.000742,0.000287 ± 2.9e-06,0.000807 ± 2.5e-05,–,–,–,–,–,–,–,–
GGVKRISGLIYEE [Unmod H4 variant G G V K R I S G L I Y E E],0.00323 ± 0.00011,0.0107 ± 0.006,0.00507 ± 0.0008,0.0272 ± 0.027,0.000755 ± 7e-05,0.00126 ± 5.7e-05,0.000664 ± 7.4e-05,0.000923 ± 3.4e-05,–,–,–,–,–,–,–,–
GGKGLGKGGAKRH [Unmod H4 variant G G K G L G K G G A K R H],0.00373 ± 6.8e-05,0.011 ± 0.0003,0.0132 ± 0.0071,0.0147 ± 0.00057,0.000547 ± 1.1e-05,0.00114 ± 2.3e-05,0.0003775 ± 3.7e-06,0.00075 ± 7.9e-06,–,–,–,–,–,–,–,–
IQGITKPAIRRLA [Unmod H4 variant I Q G I T K P A I R R L A],0.0496 ± 0.0034,0.0842 ± 0.0024,0.0565 ± 0.0092,0.119 ± 0.019,0.0125 ± 0.0012,0.0159 ± 0.0013,0.00663 ± 0.00078,0.00957 ± 0.00076,–,–,–,–,–,–,–,–
